Assay results: the supplement of paper PMC10646978
± gives the standard deviation.

What follows are compounds tested on RAW-Dual (murine macrophage reporter line) (assay: NF-kB reporter (SEAP) activity fold change vs agonist alone; higher = enhanced NF-kB activity). Details: modulator concentration 10 µM; agonist: CpG ODN 1826 0.5 ug/mL.
Summary of the method: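 RAW-Dual murine macrophage reporter cells were seeded at 50 000 per well in 384-well plates and pre-incubated 1 hour at 37 °C with compound pin-transferred to 10 μM final. After 1 hour, a PRR agonist was added and cells incubated overnight. Supernatant NF-κB (SEAP, QUANTI-Blue, 620 nm absorbance) and IRF (Lucia luciferase, QUANTI-Luc, luminescence) signals were divided by the mean agonist-only control on the same plate to give fold change. Two replicate plates were averaged, with errors by propagation.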
With `COCCCNC(=O)C1CCCN(c2ccc(Sc3ccc(Br)cc3)nn2)C1` (stereo not drawn) the NF-kB reporter was 0.99 ± 0.1.
Work on `O=C(c1ccc(F)cc1)N(C1CCCCC1)C1CCCCC1` yielded an NF-kB reporter of 0.68 ± 0.053.
Work on `CCCc1nc2c(C)cc(-c3nc4ccccc4n3C)cc2n1Cc1ccc(-c2ccccc2C(=O)O)cc1` yielded an NF-kB reporter of 1.29 ± 0.18.
Work on `Cc1ccc(NC(=O)C(C#N)=Cc2ccc(-c3cccc([N+](=O)[O-])c3)o2)cc1` yielded an NF-kB reporter of 1.07 ± 0.084.
`COc1ccc(N(CC(=O)Nc2ccccc2C(F)(F)F)S(C)(=O)=O)cc1` gave an NF-kB reporter of 0.711 ± 0.14.
In the case of `COc1ccccc1S(=O)(=O)N1CC(Oc2nc3c(C(F)(F)F)cccc3s2)C1`, the NF-kB reporter is reported as 0.935 ± 0.047.
Work on `COC(=O)C1=C(C)NC(C)=C(C(=O)OCC(C)C)C1c1ccccc1[N+](=O)[O-]` (stereo not drawn) yielded an NF-kB reporter of 0.884 ± 0.092.
`Fc1ccc(Nc2nc(NN=Cc3ccccc3F)nc(N3CCCCC3)n2)cc1` gave an NF-kB reporter of 1.41 ± 0.13.
`COc1ccc(S(=O)(=O)Nc2ccc(Oc3ccccc3)cc2)cc1` gave an NF-kB reporter of 1.04 ± 0.18.
Compound `Br.CN(C)CCCC1(c2ccc(F)cc2)OCc2cc(C#N)ccc21` (stereo not drawn) has an NF-kB reporter of 0.81 ± 0.12.
For `COc1cccc(N2C(=O)CN(Cc3ccccc3)C3CS(=O)(=O)CC32)c1` (stereo not drawn), the NF-kB reporter was 1.43 ± 0.078.
`O=C(O)CC(C(=O)O)N1C(=O)C(=C2C(=O)Nc3ccc(Br)cc32)SC1=S` (stereo not drawn) showed an NF-kB reporter of 0.775 ± 0.28.
Work on `c1ccc(CNc2nc(N3CCOCC3)nc(N3CCOCC3)n2)cc1` yielded an NF-kB reporter of 0.882 ± 0.24.
For `Cc1nnc(NC(=O)c2cccc([N+](=O)[O-])c2)s1`, the NF-kB reporter was 1.03 ± 0.084.
In the case of `COc1ccc(N(CC(=O)N2CCc3ccccc3C2)S(C)(=O)=O)c(OC)c1`, the NF-kB reporter is reported as 1.04 ± 0.13.
For `O=C(Nc1cccnc1)c1ccc(OC2CCOCC2)nc1`, the NF-kB reporter was 1.08 ± 0.37.
`CC[C@H](C)C(=O)O[C@H]1C[C@@H](C)C=C2C=C[C@H](C)[C@H](CC[C@@H]3C[C@@H](O)CC(=O)O3)[C@H]21` gave an NF-kB reporter of 2.37 ± 0.12.
`Cc1c(C)n2c3c(=O)n(CC=Cc4ccccc4)c(=O)n(C)c3nc2n1CCOCCO` was tested, and the NF-kB reporter was 0.702 ± 0.046.
`O=C(Nc1ncc(S(=O)(=O)c2ccc([N+](=O)[O-])cc2)s1)c1cccs1` showed an NF-kB reporter of 1.06 ± 0.11.
Compound `CN1c2ccccc2-c2ccccc2C12C=Cc1cc([N+](=O)[O-])ccc1O2` (stereo not drawn) has an NF-kB reporter of 0.385 ± 0.021.
`CCn1cc(C(=O)O)c(=O)c2cc(F)c(N3CCN(C)CC3)cc21.CS(=O)(=O)O.O.O` gave an NF-kB reporter of 0.788 ± 0.11.
In the case of `Cc1cc(OCC(O)Cn2cnc3ccccc32)ccc1Cl` (stereo not drawn), the NF-kB reporter is reported as 1.05 ± 0.06.
`CCN(CC)C(=O)N1CCN(C)CC1` [Prestw-284] gave an NF-kB reporter of 1.02 ± 0.063.
`Cc1cnc2c(c1SCC(=O)N1CCc3ccccc31)c(=O)n(C)c(=O)n2C` showed an NF-kB reporter of 1.01 ± 0.057.
In the case of `Cc1c(C)c2c(c(C)c1O)CCC(C)(CCCC(C)CCCC(C)CCCC(C)C)O2` (stereo not drawn), the NF-kB reporter is reported as 1.02 ± 0.085.
`COc1cc2nc(N(C)CCCNC(=O)C3CCCO3)nc(N)c2cc1OC` (stereo not drawn) [Prestw-322] gave an NF-kB reporter of 1.45 ± 0.43.
Compound `Cc1cc(C)nc(Nc2ncc(O)n2-c2ccc(F)cc2)n1` has an NF-kB reporter of 1.11 ± 0.087.
With `Cc1cc(OCC(=O)NN=Cc2ccc(O)c([N+](=O)[O-])c2)ccc1Cl` the NF-kB reporter was 1.03 ± 0.29.
`COc1ccc(C2Oc3cc(OC)cc(OC)c3CC2O)cc1` (stereo not drawn) was tested, and the NF-kB reporter was 1.01 ± 0.24.
In the case of `O=S1(=O)N=C(SCc2ccccc2)Nc2ccc(Cl)cc21`, the NF-kB reporter is reported as 0.76 ± 0.059.
Work on `COc1ccc(Cl)cc1C(=O)N1CCC(S(=O)(=O)c2nncn2C)CC1` yielded an NF-kB reporter of 0.944 ± 0.051.
`Cc1nccn1CC1CCc2c(c3ccccc3n2C)C1=O.Cl.O.O` (stereo not drawn) was tested, and the NF-kB reporter was 0.604 ± 0.09.
Work on `O=C(Nc1cc(C(F)(F)F)cc(C(F)(F)F)c1)c1cc2ccccc2o1` yielded an NF-kB reporter of 0.961 ± 0.082.
With `CN(C)C(CNC(=O)NCc1ccc(Cl)cc1)c1ccc2c(c1)CCO2` (stereo not drawn) the NF-kB reporter was 0.616 ± 0.1.
With `COc1c(Cl)ccc(Cl)c1C(=O)NCc1ccccc1` the NF-kB reporter was 0.812 ± 0.13.
In the case of `CC(C)N(C)CCOC(=O)C(C)(c1ccccc1)c1ccccc1`, the NF-kB reporter is reported as 0.583 ± 0.047.
Compound `COCC(C)(CNS(=O)(=O)c1ccccc1Br)OC` (stereo not drawn) has an NF-kB reporter of 0.978 ± 0.091.
`CC(=O)c1ccc(NC(=O)CSc2ccc(-c3ccc4c(c3)OCO4)nn2)cc1` showed an NF-kB reporter of 0.846 ± 0.28.
Work on `COc1ccc(CCN(C)CCCC(C#N)(c2ccc(OC)c(OC)c2)C(C)C)cc1OC.Cl` (stereo not drawn) yielded an NF-kB reporter of 0.742 ± 0.21.

Same assay, conditions: modulator concentration 10 µM; agonist: LPS 0.1 ug/mL
With `COCCCNC(=O)C1CCCN(c2ccc(Sc3ccc(Br)cc3)nn2)C1` (stereo not drawn) the NF-kB reporter was 1.1 ± 0.095.
Compound `O=C(c1ccc(F)cc1)N(C1CCCCC1)C1CCCCC1` has an NF-kB reporter of 0.921 ± 0.067.
`CCCc1nc2c(C)cc(-c3nc4ccccc4n3C)cc2n1Cc1ccc(-c2ccccc2C(=O)O)cc1` showed an NF-kB reporter of 1.16 ± 0.29.
For `Cc1ccc(NC(=O)C(C#N)=Cc2ccc(-c3cccc([N+](=O)[O-])c3)o2)cc1`, the NF-kB reporter was 1.06 ± 0.094.
In the case of `COc1ccc(N(CC(=O)Nc2ccccc2C(F)(F)F)S(C)(=O)=O)cc1`, the NF-kB reporter is reported as 0.672 ± 0.27.
For `COc1ccccc1S(=O)(=O)N1CC(Oc2nc3c(C(F)(F)F)cccc3s2)C1`, the NF-kB reporter was 1.18 ± 0.097.
With `COC(=O)C1=C(C)NC(C)=C(C(=O)OCC(C)C)C1c1ccccc1[N+](=O)[O-]` (stereo not drawn) the NF-kB reporter was 0.81 ± 0.05.
With `Fc1ccc(Nc2nc(NN=Cc3ccccc3F)nc(N3CCCCC3)n2)cc1` the NF-kB reporter was 0.987 ± 0.12.
`COc1ccc(S(=O)(=O)Nc2ccc(Oc3ccccc3)cc2)cc1` gave an NF-kB reporter of 1.02 ± 0.11.
`Br.CN(C)CCCC1(c2ccc(F)cc2)OCc2cc(C#N)ccc21` (stereo not drawn) was tested, and the NF-kB reporter was 1.02 ± 0.29.
`COc1cccc(N2C(=O)CN(Cc3ccccc3)C3CS(=O)(=O)CC32)c1` (stereo not drawn) was tested, and the NF-kB reporter was 0.719 ± 0.057.
In the case of `O=C(O)CC(C(=O)O)N1C(=O)C(=C2C(=O)Nc3ccc(Br)cc32)SC1=S` (stereo not drawn), the NF-kB reporter is reported as 1.05 ± 0.11.
In the case of `c1ccc(CNc2nc(N3CCOCC3)nc(N3CCOCC3)n2)cc1`, the NF-kB reporter is reported as 0.947 ± 0.079.
`Cc1nnc(NC(=O)c2cccc([N+](=O)[O-])c2)s1` showed an NF-kB reporter of 0.97 ± 0.093.
`COc1ccc(N(CC(=O)N2CCc3ccccc3C2)S(C)(=O)=O)c(OC)c1` gave an NF-kB reporter of 1.09 ± 0.093.
In the case of `O=C(Nc1cccnc1)c1ccc(OC2CCOCC2)nc1`, the NF-kB reporter is reported as 0.97 ± 0.06.
Compound `CC[C@H](C)C(=O)O[C@H]1C[C@@H](C)C=C2C=C[C@H](C)[C@H](CC[C@@H]3C[C@@H](O)CC(=O)O3)[C@H]21` has an NF-kB reporter of 1.5 ± 0.12.
Compound `Cc1c(C)n2c3c(=O)n(CC=Cc4ccccc4)c(=O)n(C)c3nc2n1CCOCCO` has an NF-kB reporter of 1.16 ± 0.091.
Work on `O=C(Nc1ncc(S(=O)(=O)c2ccc([N+](=O)[O-])cc2)s1)c1cccs1` yielded an NF-kB reporter of 1.09 ± 0.06.
`CN1c2ccccc2-c2ccccc2C12C=Cc1cc([N+](=O)[O-])ccc1O2` (stereo not drawn) gave an NF-kB reporter of 0.916 ± 0.1.
With `CCn1cc(C(=O)O)c(=O)c2cc(F)c(N3CCN(C)CC3)cc21.CS(=O)(=O)O.O.O` the NF-kB reporter was 1.13 ± 0.13.
For `Cc1cc(OCC(O)Cn2cnc3ccccc32)ccc1Cl` (stereo not drawn), the NF-kB reporter was 1.1 ± 0.084.
Compound `CCN(CC)C(=O)N1CCN(C)CC1` [Prestw-284] has an NF-kB reporter of 1.03 ± 0.064.
Work on `Cc1cnc2c(c1SCC(=O)N1CCc3ccccc31)c(=O)n(C)c(=O)n2C` yielded an NF-kB reporter of 1.22 ± 0.18.
Compound `Cc1c(C)c2c(c(C)c1O)CCC(C)(CCCC(C)CCCC(C)CCCC(C)C)O2` (stereo not drawn) has an NF-kB reporter of 0.997 ± 0.052.
For `COc1cc2nc(N(C)CCCNC(=O)C3CCCO3)nc(N)c2cc1OC` (stereo not drawn) [Prestw-322], the NF-kB reporter was 0.957 ± 0.11.
In the case of `Cc1cc(C)nc(Nc2ncc(O)n2-c2ccc(F)cc2)n1`, the NF-kB reporter is reported as 1.1 ± 0.13.
For `Cc1cc(OCC(=O)NN=Cc2ccc(O)c([N+](=O)[O-])c2)ccc1Cl`, the NF-kB reporter was 1.04 ± 0.092.
`COc1ccc(C2Oc3cc(OC)cc(OC)c3CC2O)cc1` (stereo not drawn) showed an NF-kB reporter of 1.01 ± 0.07.
With `O=S1(=O)N=C(SCc2ccccc2)Nc2ccc(Cl)cc21` the NF-kB reporter was 0.913 ± 0.067.
In the case of `COc1ccc(Cl)cc1C(=O)N1CCC(S(=O)(=O)c2nncn2C)CC1`, the NF-kB reporter is reported as 1.04 ± 0.11.
In the case of `Cc1nccn1CC1CCc2c(c3ccccc3n2C)C1=O.Cl.O.O` (stereo not drawn), the NF-kB reporter is reported as 0.917 ± 0.11.
In the case of `O=C(Nc1cc(C(F)(F)F)cc(C(F)(F)F)c1)c1cc2ccccc2o1`, the NF-kB reporter is reported as 1.05 ± 0.08.
`CN(C)C(CNC(=O)NCc1ccc(Cl)cc1)c1ccc2c(c1)CCO2` (stereo not drawn) showed an NF-kB reporter of 1.17 ± 0.091.
With `COc1c(Cl)ccc(Cl)c1C(=O)NCc1ccccc1` the NF-kB reporter was 1.01 ± 0.12.
Compound `CC(C)N(C)CCOC(=O)C(C)(c1ccccc1)c1ccccc1` has an NF-kB reporter of 1.03 ± 0.068.
Work on `COCC(C)(CNS(=O)(=O)c1ccccc1Br)OC` (stereo not drawn) yielded an NF-kB reporter of 1.13 ± 0.091.
`CC(=O)c1ccc(NC(=O)CSc2ccc(-c3ccc4c(c3)OCO4)nn2)cc1` gave an NF-kB reporter of 1.04 ± 0.096.
With `COc1ccc(CCN(C)CCCC(C#N)(c2ccc(OC)c(OC)c2)C(C)C)cc1OC.Cl` (stereo not drawn) the NF-kB reporter was 1.02 ± 0.25.
